In PubChem BioAssay AID1445 (SRMLSC, 2008):
Out of some 220,000 compounds screened, about 910 (0.41%) were called active. This is one part of a sample in which actives are shown more often than they occur.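 Rule for the calls: active = primary inhibition above the hit cutoff, then over 50% inhibition at one or more dose response concentrations (cut at about 23% in these data, passing the limit was not always enough); inconclusive = conflicting primary data, or primary hits not chosen for dose response; inactive = low primary inhibition, or under 50% at every dose.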 Potency and affinity values are given separately.

These compounds were tested against Aminopeptidase N (Plasmodium falciparum (isolate 3D7)) (UniProt O96935) (assay: P. falciparum M1AAP inhibitors, biochemical, fluorogenic H-Leu-NHMec substrate, 1536-well (AID 1445;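 note: plate controls were DMSO full reaction for no effect and no enzyme background for full effect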)). Details: recombinant M1AAP, H-Leu-NHMec fluorogenic kinetic assay; at 30 µM, stronger effect = higher value unless noted.
Aminopeptidase N (Plasmodium falciparum (isolate 3D7)), sequence (O96935 whole entry, looked up): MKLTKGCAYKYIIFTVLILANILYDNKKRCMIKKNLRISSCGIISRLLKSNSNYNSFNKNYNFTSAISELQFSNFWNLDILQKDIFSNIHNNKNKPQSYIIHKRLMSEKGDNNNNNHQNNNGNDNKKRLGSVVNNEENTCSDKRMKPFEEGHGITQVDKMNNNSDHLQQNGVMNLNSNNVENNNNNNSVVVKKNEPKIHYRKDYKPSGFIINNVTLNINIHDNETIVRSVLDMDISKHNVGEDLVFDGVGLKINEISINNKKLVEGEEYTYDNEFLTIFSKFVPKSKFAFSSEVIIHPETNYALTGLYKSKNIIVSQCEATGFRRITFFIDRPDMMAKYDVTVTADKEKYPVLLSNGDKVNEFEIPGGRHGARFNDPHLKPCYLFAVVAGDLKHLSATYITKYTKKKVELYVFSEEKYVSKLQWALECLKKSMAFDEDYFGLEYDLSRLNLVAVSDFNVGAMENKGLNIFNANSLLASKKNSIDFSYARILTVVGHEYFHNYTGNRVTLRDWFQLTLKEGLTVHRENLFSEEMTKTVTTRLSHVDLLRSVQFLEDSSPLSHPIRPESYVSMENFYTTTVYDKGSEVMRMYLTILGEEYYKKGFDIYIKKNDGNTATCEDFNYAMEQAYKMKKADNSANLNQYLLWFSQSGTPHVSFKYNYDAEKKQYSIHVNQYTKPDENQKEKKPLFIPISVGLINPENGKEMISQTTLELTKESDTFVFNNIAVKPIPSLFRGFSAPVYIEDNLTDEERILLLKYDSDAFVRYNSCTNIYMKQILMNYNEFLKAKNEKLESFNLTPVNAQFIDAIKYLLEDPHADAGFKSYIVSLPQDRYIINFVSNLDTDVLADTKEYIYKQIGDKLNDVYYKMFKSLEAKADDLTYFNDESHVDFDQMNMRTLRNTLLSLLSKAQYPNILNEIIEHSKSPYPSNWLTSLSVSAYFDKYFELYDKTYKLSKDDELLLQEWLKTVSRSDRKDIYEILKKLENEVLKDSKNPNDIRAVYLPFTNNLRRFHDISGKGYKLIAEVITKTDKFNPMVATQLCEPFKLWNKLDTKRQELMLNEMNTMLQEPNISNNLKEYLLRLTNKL

inhibition, inactive:
C=CCN1C(=O)N/C(=C/c2ccccc2OCC(=O)Nc2ccc(F)cc2)C1=O 6.37%
CC1(C)CC(=O)C(C=Nc2ccccc2)=C(O)C1 2.69%
COc1ccc(C(=O)/C=C/Nc2cccc(O)c2)cc1 -6.48%
CSc1ccc(Cl)c(C(=O)NC2CCCC2)c1 1.66%
CCNC(=S)N(CCc1ccc(S(N)(=O)=O)cc1)C1CC(=O)N(c2ccccc2)C1=O (configuration not stated) 2.82%
CCSC1=NSC2=NC(=O)/C(=C\c3coc4ccccc4c3=O)C(=N)N12 19.9%
O=C(c1ccccc1F)N1CCN=C1c1ccccc1 6.9%
O=C1/C(=C/c2ccc(O)c([N+](=O)[O-])c2)SC(=S)N1Cc1ccccc1 10.2%
Cc1ccc(OCC(=O)Nc2cccc(-c3nnc(-c4ccccc4)o3)c2)c(C)c1 2.43%
CCOc1ccc(/C=C2/SC(=S)N(C(C(=O)O)c3ccccc3)C2=O)cc1OCC (configuration not stated) 12.1%
O=C(NCc1cccs1)C1CCC(CNS(=O)(=O)c2ccc(Br)s2)CC1 (configuration not stated) -4.74%
COc1ccc(-c2cc(C(=O)NCc3ccccc3)no2)cc1OC -1.3%
COc1ccc(-c2cc(-c3nnc(-c4ccncc4)o3)c3ccccc3n2)cc1 7.37%
O=C(CN1CCCN(S(=O)(=O)c2ccc(F)cc2)CC1)Nc1ccccc1Br 7.31%
O=C(CNC(=O)c1ccncc1)N/N=C/c1cc(Br)ccc1OCc1ccccc1 5.07%
Cc1ccc(S(=O)(=O)NN=C2CCN(Cc3ccccc3)CC2)cc1 4.22%
O=C(NCc1ccco1)C1CCCN(S(=O)(=O)c2cccc3cccnc23)C1 (configuration not stated) 9.65%
Cc1ccc2[nH]c(=O)c(CN3CCCCC3)c(-c3ccccc3)c2c1 -7.69%
Cc1cccn2c(=O)c3cc(C(=O)NCc4ccco4)c(=N)n(C(C)C)c3nc12 18.3%
Cc1onc(-c2ccncc2)c1C(=O)O 0.4%
O=C(Nc1cccc(-c2cn3cccnc3n2)c1)c1ccc(Br)o1 2.48%
Nc1cc2c(cc1[N+](=O)[O-])OCO2 7.4%
CCOC(=O)COc1ccc2ccccc2c1/C=C/[N+](=O)[O-] 4.98%
O=C(N/N=C/c1cccc([N+](=O)[O-])c1)c1cc(-c2ccc3c4c(cccc24)CC3)n[nH]1 6.89%
CCC(c1nnnn1Cc1ccco1)N(Cc1cc2cc(OC)ccc2[nH]c1=O)C1CCCCC1 (configuration not stated) 14.1%
O=c1oc(-c2ccccc2NS(=O)(=O)c2ccccc2)nc2ccccc12 9.41%
NC(=S)N/N=C/c1ccc(-c2ccc([N+](=O)[O-])cc2)o1 -0.83%
O=[N+]([O-])c1cc2c(cc1/C=N/NS(=O)(=O)c1ccc(Br)cc1)OCO2 3.45%
CCN(CC)C(=O)CSc1nc2ccsc2c(=O)n1CCCC(=O)NCCc1ccc(S(N)(=O)=O)cc1 11.4%
Cc1ccccc1C(=O)N1CCN(c2ccc(NC(=O)c3cccnc3)cc2)CC1 1.42%
O=C(O)CCN1C(=O)/C(=C\c2ccc(-c3nc4ccccc4s3)o2)SC1=S 20.7%
CC1CCCCN1S(=O)(=O)c1cnc(Cl)c(Br)c1 (configuration not stated) -7.81%
CCOC(=O)Cc1cc(=O)n2[nH]c(-c3ccc(Cl)cc3)cc2n1 7.9%
CCCCN(CC)S(=O)(=O)c1ccc2c(c1)CCCN2C(C)=O -2.36%
COC(=O)/C(C#N)=C/c1ccc(-c2ccc(S(N)(=O)=O)cc2)o1 -5.9%
Cn1c(SCC(=O)Nc2nccs2)nnc1C12CC3CC(CC(C3)C1)C2 6.61%
COc1ccc(S(=O)(=O)Nc2cc([N+](=O)[O-])ccc2OC)cc1 14.5%
Cc1c(N2C(=O)C(=O)/C(=C(/O)c3ccccc3)C2c2ccc(F)cc2)c(=O)n(-c2ccccc2)n1C (configuration not stated) 5.61%
O=C(CN1C(=O)S/C(=C\c2ccccc2)C1=O)NNC(=O)c1ccccc1O 6.38%
Cc1cccc(N2C(=O)CC(N3CCC(c4nc5ccccc5[nH]4)CC3)C2=O)c1 (configuration not stated) 3.73%
CCn1c(COc2cccc(C)c2C)nnc1SCC(=O)Nc1cc(C)on1 7.39%
COCCN(C(=O)CN1CCN(S(=O)(=O)c2ccc(F)cc2)CC1)c1c(N)n(Cc2ccccc2)c(=O)[nH]c1=O 7.35%
O=C(NCc1ccc2c(c1)OCO2)C1CCCN1C(=O)Nc1ccc(F)cc1 (configuration not stated) 11.2%
O=C(O)CCC(=O)N1N=C(c2ccc(Br)cc2)CC1c1cccs1 (configuration not stated) 7.55%
COc1ccc(N2CCN(Cc3nc4ccsc4c(=O)[nH]3)CC2)cc1 13.2%
O=[N+]([O-])c1ccc(-c2ccc(/C=N/O)o2)cc1 2.25%
Cc1ccccc1CSc1nn2c(=O)c(C)nnc2s1 1.72%
Cn1c(SCc2ccccc2)nc2ccsc2c1=O 2.71%
CCOC(=O)c1ccc(C(=O)OCC)nc1 -0.25%
Cc1ccc(NC(=O)Nc2cccs2)cc1 9.98%
Cc1nn(-c2ccccc2)c(N)c1C1(O)C(=O)N(C)c2ccccc21 (configuration not stated) 1.69%
Cn1cnnc1SC1CCCCC1NS(=O)(=O)c1ccccc1 (configuration not stated) -1.9%
CCC1=NN2C(=N)/C(=C\c3ccc(SCc4ccco4)o3)C(=O)N=C2S1 7.98%
CCOC(=O)C1ON2CCCCC2C1(O)C(F)(F)F (configuration not stated) 4.11%
Cc1ccc(C(C(=O)NCc2ccco2)N(Cc2ccco2)C(=O)CNC(=O)c2ccco2)cc1 (configuration not stated) 19.3%
Cc1cc(-c2n[nH]c(=S)n2/N=C/C=C/c2ccccc2)n[nH]1 16.6%
O=c1c2c(nc3nc(NCc4cccc(Cl)c4)[nH]n13)CCC2 9.8%
O=C(NC1CCCCC1)c1ccc(CNc2ccccc2)o1 3.72%
CCOC(=O)c1ccc(N2C(=O)C(O)=C(C(C)=O)C2c2ccc(O)c(OC)c2)cc1 (configuration not stated) 11%
CC1(C)CC(=O)C(C=NCCN2CCN(C(=O)c3ccc(Br)cc3)CC2)=C(O)C1 2.26%
O=C(O)C(Cc1ccccc1)N1C(=O)/C(=C/c2cccs2)SC1=S (configuration not stated) 11.1%
Cn1c(SCC(=O)N(Cc2ccccc2)C(C)(C)C)nc2ccccc21 -3.33%
COc1ccc(CCNC(=O)c2cc(-c3ccc(C)c(C)c3O)n[nH]2)cc1OC 0.7%
Cc1ccc(S(=O)(=O)NC(=O)c2ccc(Br)o2)cc1 0.41%
CCOC(=O)CC(NC(=O)c1ccc(C)cc1)c1ccc(OC)cc1 (configuration not stated) 5.77%
CN1C(=O)c2ccc(C(=O)NCc3ccccc3)cc2C1=O 5.4%
Cc1cc(Cl)ccc1OCCCC(=O)NN 2.87%
O=c1[nH]c(CN2CCN(c3ccccc3Cl)CC2)nc2ccsc12 6.37%
CO/N=C/C(=N\Nc1ccc(OC)cc1)C(=O)c1ccc(OC)cc1 12%
CC(=O)CC(c1ccc([N+](=O)[O-])cc1)c1c(O)c2ccccc2oc1=O (configuration not stated) 0.61%
CC(=O)Nc1ccc(OCC(O)Cn2c(CO)nc3ccccc32)cc1 (configuration not stated) 6.49%
C=CCN1C(=S)N[C@@H]2CS(=O)(=O)C[C@@H]21 5.08%
Cc1onc(-c2ccccc2)c1NC(=O)Nc1c(-c2ccccc2)noc1C 5.84%
O=C(NCCn1ccc2ccccc21)c1ccc(S(=O)(=O)N2CCOCC2)cc1 8.48%
O=[n+]1c2c(n([O-])c3cc(Br)ccc31)CCC2 16.4%
CCc1ccc2[nH]c(=O)c(CN(Cc3ccccc3)Cc3nnnn3Cc3ccco3)cc2c1 13.2%
CCCc1ccc(OCc2ccc(C(=O)O)o2)c(OC)c1 1.24%
CCCc1c(O)nc(SCCN(CC)CC)n(C(=O)c2ccccc2)c1=O 6.49%
CC(C)NS(=O)(=O)c1ccc(CCC(=O)NCc2cccnc2)cc1 3.94%
O=C(O)Cc1ccc(-c2ccccc2-c2ccccc2)cc1 6.14%
O=P(Cc1cc(Br)cc(Br)c1OCCO)(c1ccccc1)c1ccccc1 5.71%
Cc1ccnc(NC(=O)CCCOc2ccc(Cl)cc2C)c1 -1.52%
CC(=O)c1ccc(OC(C)C)c(CSc2nc(O)cc(=O)[nH]2)c1 36.7%
CCOc1cc(/C=C2\SC(=O)N(CC(=O)Nc3ccccc3F)C2=O)cc([N+](=O)[O-])c1O 13.2%
O=C(NCc1ccco1)C1CCN(S(=O)(=O)c2cccc3cccnc23)CC1 0.35%
CC12CCCCC1c1ccccc1C(=NCC(=O)O)N2 (configuration not stated) 2.45%

inhibition, active:
Cc1ccc(N=N/C(=C\O)C(=O)c2ccncc2)cc1 27.6%
Cc1[nH]nc2c1C(c1ccc(-c3ccccc3C#N)o1)C(C#N)=C(N)O2 (configuration not stated) 23.4%
CCOC(=O)Cc1csc(NS(=O)(=O)c2ccc3c4c(cccc24)C(=O)N3CC)n1 23.4%
O=c1c(-c2ccc3c(c2)OCCO3)c(C(F)(F)F)oc2cc(O)cc(O)c12 24.6%
Cc1[nH]n(-c2cccc(Cl)c2)c(=O)c1-c1ccc(Cl)cc1 27.2%
COc1ccc(-c2nc(CSCC(=O)N3CCN(c4cccc(C)c4)C(C)C3)c(C)o2)cc1OC (configuration not stated) 23.8%
